ID4 SMM: ID4 (human) binding; small molecule microarray, Flag-ID4 binding, fluorescence F/B; calls only; 31,000 tested, 1.2% active; P47928; call rule not given here;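 also: a binder raises fluorescence above local background on the spot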
Target sequence (P47928 whole entry, looked up): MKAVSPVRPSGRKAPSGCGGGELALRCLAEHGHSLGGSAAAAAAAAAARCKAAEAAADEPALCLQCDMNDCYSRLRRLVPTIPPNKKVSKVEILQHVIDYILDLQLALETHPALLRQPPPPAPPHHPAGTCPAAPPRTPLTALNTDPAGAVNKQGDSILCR
Calls only; . = inactive; + = active, no number. Shown is part of a subset that was picked to be rich in hits.

SMILES | ID4 SMM
O=C1c2ccccc2C(=O)N1[C@@H]1CCCN(Cc2ccc(OCCO)cc2)C1 | .
C[C@H](CO)N1C[C@H](C)[C@@H](CN(C)C(=O)Nc2ccc(C(F)(F)F)cc2)Oc2c(NC(=O)Nc3cccc4ccccc34)cccc2C1=O | .
O=CNCCc1c[nH]c2ccccc12 | .
C[C@@H]1CN([C@@H](C)CO)C(=O)CCCn2cc(nn2)CO[C@H]1CN(C)CC1CC1 | .
C[C@H](CO)N1C[C@H](C)[C@@H](CN(C)Cc2ccccc2F)Oc2ncc(C3=CCCCC3)cc2C1=O | .
CNC[C@@H]1Oc2cc(C#Cc3cccnc3)ccc2S(=O)(=O)N([C@@H](C)CO)C[C@H]1C | +
CCCN(C)C[C@H]1Oc2ncc(-c3cccc(C(=O)N(C)C)c3)cc2C(=O)N([C@H](C)CO)C[C@@H]1C | .
Cn1c(SCC(=O)Nc2ccc(Oc3ccccc3)cc2)nnc1-c1ccncc1 | .
O=C(O)C(O)Cc1c[nH]c2ccccc12 (stereo not given) | .
Cc1ccc(S(=O)(=O)N2CCN(Cc3cccc(OCCO)c3)CC2)cc1 | +
COc1ccc2[nH]c3c(OC)ncnc3c2c1 | .
Cn1nc(-c2ccc(NCc3cccnc3)c([N+](=O)[O-])c2)c2ccccc2c1=O | .
CC1CCc2c(sc3ncnc(SCC(=O)Nc4ccc5c(c4)OCCO5)c23)C1 (stereo not given) | .
C[C@@H]1CN([C@H](C)CO)C(=O)c2cc(NC(=O)CCCN(C)C)ccc2O[C@H]1CN(C)C(=O)Nc1cccc2ccccc12 | .
COC(=O)c1ccccc1NC(=O)NCc1ccc(C(=O)O)cc1 | +
CC/C=C\C/C=C\C/C=C\CCCCCCCC(=O)O | +
CCC(=O)c1ccc(OCC(O)Cn2c(C)nc3ccccc32)cc1 (stereo not given) | .
CN/C(=C/[N+](=O)[O-])NCCSCc1csc(CN(C)C)n1 | +
COC(=O)c1ccccc1NC(=O)c1ccc(F)cc1 | .
COCCNC(=O)COc1ccc(OCCNC[C@@H](O)COc2ccccc2)cc1 | .
CNC[C@@H]1Oc2ncc(-c3ccc(C#N)cc3)cc2C(=O)N([C@H](C)CO)C[C@@H]1C | +
C[C@H]1CN([C@@H](C)CO)C(=O)c2cc(C3=CCCCC3)cnc2O[C@@H]1CN(C)Cc1ccccc1F | .
C[C@H](CO)N1C[C@H](C)[C@@H](CN(C)Cc2ccccc2)OCCCC[C@H](C)Oc2ccc(NS(=O)(=O)c3cccs3)cc2C1=O | .
O=C(O)COc1ccc(OCCNC[C@@H](O)COc2ccccc2)cc1 | +
Cc1c(Cl)cccc1NC(=S)N1CCCN(c2nc3ccc(Cl)cc3s2)CC1 | .
SMILES | ID4 SMM
C[C@H](CO)N1C[C@H](C)[C@@H](CN(C)CC2CCCC2)Oc2ncc(-c3ccc(C#N)cc3)cc2C1=O | .
O=C(CSc1nc(O)cc(=O)n1-c1ccccc1)Nc1ccccc1 | .
O=C(C[C@H]1CC[C@H](NS(=O)(=O)c2ccccc2)[C@@H](CO)O1)NCCN1CCCCC1 | .
C[C@@H]1CN([C@@H](C)CO)C(=O)c2cc(C#CCN(C)C)cnc2O[C@@H]1CN(C)C(=O)c1cccc(F)c1 | .
COc1cc2ncnc(Nc3ccc(Cl)cc3F)c2cc1OC | .
O=C(C1CCCO1)N1CCN(C(=S)Nc2ccc(S(=O)(=O)Nc3ncccn3)cc2)CC1 (stereo not given) | .
O=C(Oc1ccc(-c2ccccc2)cc1)C(Cc1ccccc1)N1C(=O)C2C3CCC(C3)C2C1=O (stereo not given) | .
CCOC(=O)c1c(NC(=O)Cn2nc(C)c([N+](=O)[O-])c2C)sc2c1CCCC2 | .
COc1ccc(NC(=O)CSC2CC(=O)N(c3ccccc3)C2=O)cc1Cl (stereo not given) | .
C[C@@H]1CN([C@H](C)CO)C(=O)c2cc(C#CCN(C)C)cnc2O[C@H]1CN(C)C(=O)c1cccnc1 | +
COC(=O)c1ccccc1NC(=O)COc1cc(C)c(Br)cc1C | .
Cc1cc(C)c(S(=O)(=O)NCC(=O)Nc2ccc(I)cc2)c(C)c1 | .
O=C(O)CCc1nn2c3ccccc3n(CCN3CCCCC3)c2nc1=O | +
Cc1ccc(F)cc1S(=O)(=O)N1CCN(Cc2cccc(OCCO)c2)CC1 | .
COc1ccc(N(C(C)C(=O)Nc2ccc(C(F)(F)F)cc2)S(C)(=O)=O)cc1 (stereo not given) | .
CC(=O)c1ccc(NC(=O)CSc2nc(O)c(-c3ccccc3)c(=O)[nH]2)cc1 | .
CC1CCc2c(sc(NC(=O)c3cc(-c4cccnc4)nc4ccc(Cl)cc34)c2C(N)=O)C1 (stereo not given) | .
COc1ccc(OC)c(NC(=O)c2c(NC(=O)c3ccccc3)sc3c2CCC(C)C3)c1 (stereo not given) | .
C[C@@H]1CCCCO[C@@H](CN(C)Cc2ccncc2)[C@H](C)CN([C@H](C)CO)C(=O)c2cc(NC(=O)Nc3ccccc3)ccc2O1 | +
COc1ccc(NC(=O)CSc2nnc(-c3ccco3)n2-c2ccccc2)cc1 | .
COC(=O)c1ccc(NC(=O)C(C)N(c2ccc(Cl)cc2)S(C)(=O)=O)cc1 (stereo not given) | .
O=C(O)CCCc1c[nH]c2ccccc12 | +
Cc1ccc(S(=O)(=O)Nc2cc(Cl)c(O)c(Sc3nc(C)cc(C)n3)c2)cc1 | .
CCc1c(O)nc(SCC(=O)Nc2ccc(C(C)=O)cc2)[nH]c1=O | +
CNC[C@H]1Oc2cc(C#Cc3ccccc3)ccc2S(=O)(=O)N([C@H](C)CO)C[C@@H]1C | .
SMILES | ID4 SMM
C[C@H](CO)N1C[C@H](C)[C@@H](CN(C)C(=O)Nc2ccccc2)Oc2ccc(NS(C)(=O)=O)cc2C1=O | +
O=C(CC1NCCNC1=O)Nc1ccccc1[N+](=O)[O-] (stereo not given) | .
Cc1occc1C(=O)Nc1sc2c(c1C(=O)NCc1cccnc1)CCCC2 | +
COc1ccc(NC(=O)CN(C)S(=O)(=O)c2ccc(Br)cc2)c([N+](=O)[O-])c1 | .
CC(=O)Nc1ccc(C(=O)CSc2nnc(-c3ccccc3Cl)o2)cc1 | .
CNC[C@H]1Oc2c(NC(=O)c3cnccn3)cccc2C(=O)N([C@H](C)CO)C[C@H]1C | .
O=C1c2ccccc2S(=O)(=O)N1CCCCN1CCN(c2ncccn2)CC1 | +
Cc1nc2ccccc2n1CC(O)COc1ccc(C(=O)O)cc1 (stereo not given) | .
Cc1nn(Cc2ccc(Br)cc2)c(C)c1NC(=O)Cn1nc(C(F)(F)F)c2c1CCCCC2 | .
Cc1ccc(S(=O)(=O)NC(C)C(=O)Nc2ccc(Oc3ccccc3)cc2)cc1 (stereo not given) | .
C=CCNC(=O)[C@@H]1[C@H]2C(=O)O[C@H](c3ccccc3)[C@H](c3ccccc3)N2[C@H](c2ccccc2OCCO)[C@@]12C(=O)Nc1ccc(C#CCC(C(=O)OC)C(=O)OC)cc12 | .
O=C(CSc1nnc(-c2ccccc2)n1-c1ccccc1)Nc1ccc(C(F)(F)F)cc1 | .
CCc1c(C)sc(NC(=O)c2cc(-c3ccccn3)nc3c(C)cccc23)c1C(=O)N1CCCCC1 | .
O=C(O)c1cc(NC(=O)C2CC=CCC2C(=O)O)ccc1Cl (stereo not given) | +
COC(=O)c1c(NC(=O)C(C)Oc2ccccc2F)sc2c1CCC2 (stereo not given) | .
CCOC(=O)CSc1nnc2c3ccccc3n(C)c2n1 | .
COc1ccc(S(=O)(=O)N(C)CC(=O)Nc2cc(Cl)c(Cl)cc2Cl)cc1 | .
CN(C)CCNc1nc2c(c(=O)n(C)c(=O)n2C)n1Cc1c(F)cccc1Cl | .
COc1ccc(CN(C)C[C@@H]2Oc3ccc(NC(=O)Cc4cn(C)c5ccccc45)cc3C(=O)N([C@H](C)CO)C[C@@H]2C)cc1 | .

Screening data from PubChem BioAssay.
